The supplement of paper PMC10981050
Counter-ions that a name gives are not always drawn.

Tested on: MARIMO
Experiment: cell viability relative to vehicle control; higher = less cytotoxic
Conditions: 10 µM; SRSF2 genotype: SRSF2 wt/wt
Outline: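 After removal of identity-inconsistent compounds, the Selleck bioactive, kinase and epigenetic probe libraries were screened on CRISPR-edited mutant clones and isogenic wild-type clones of four leukaemia lines. Plates were 384-well, each well holding 2000 cells in 50 µL medium and receiving a single 10 µM acoustically dispensed dose. CellTiter-Glo luminescence was read 48 h later, after the supernatant was taken off. Genedata Screener was used to express viability as percent of the on-plate vehicle control.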

Row | SMILES | cell viability [%]
1 | CCC[C@H](Nc1nc(-c2ccc(NC(=O)NCC)c(OC)c2)ncc1C)c1cccnc1 | 10
2 | O=C(O)CCc1ccc(NCc2cccc(Oc3ccccc3)c2)cc1 | 93.1
3 | NC(=O)N/N=C/c1ccc([N+](=O)[O-])o1 [Nitrofurazone (Nitrofural)] | 100
4 | Cc1cnc(C(=O)O)c[n+]1[O-] [Acipimox] | 100
5 | CS(=O)(=O)c1ccc(-c2cnc(N)c(C(=O)Nc3ccccc3)n2)cc1 | 110
6 | COCCOc1nc(-c2ccc(Cl)c(Cl)c2)n(-c2ccc(NC(=O)CCl)cc2)n1 [MI-2 (MALT1 inhibitor)] | 0.7
7 | O=C(O)C(S)=Cc1c[nH]c2ccc(F)cc12 | 109
8 | C[C@]1(O)C[C@@H](c2nc(-c3ccc4ccc(-c5ccccc5)nc4c3)c3c(N)nccn32)C1 [OSI-906 (Linsitinib)] | 40.8
9 | O=C(O)/C=C/c1ccc(O)cc1 [p-Coumaric Acid] | 110
10 | c1ccc(-c2ccc(C(c3ccccc3)n3ccnc3)cc2)cc1 (stereo not given) [Bifonazole] | 87.7
11 | Cc1cc(C)c(/C=C2\C(=O)Nc3ccccc32)[nH]1 [Semaxanib (SU5416)] | 97.4
12 | NC[C@@](O)(c1ccc(Cl)cc1)c1ccc(-c2cn[nH]c2)cc1 | 56.4
13 | COc1cc(/C=C/C(=O)CC(=O)/C=C/c2ccc(O)c(OC)c2)ccc1O [Curcumin] | 75.7
14 | Oc1ccc(-c2nc(-c3ccc(F)cc3)c(-c3ccncc3)[nH]2)cc1 | 113
15 | CCN(CC)CCOC(=O)C(c1ccccc1)c1ccccc1 [Adiphenine HCl] | 96.3
16 | C=C1[C@H](O)C[C@H]2[C@@H](/C=C(\C)C(=O)[C@@]3(O)C[C@H](C)[C@H](O)[C@@H]3[C@H]1O)C2(C)C | 100
17 | COc1cccc(C=NCCN=Cc2cccc(OC)c2[O-])c1[O-].[Cl-].[Mn+3] | 104
18 | c1ccc(CNc2nc(NCc3ccccc3)c3ccccc3n2)cc1 | 11
19 | CCCC1O[C@@H]2C[C@H]3[C@@H]4CCC5=CC(=O)C=C[C@]5(C)[C@H]4[C@@H](O)C[C@]3(C)[C@]2(C(=O)CO)O1 (stereo not given in full) [Budesonide] | 103
20 | Cc1[nH]c(/C=C2\C(=O)Nc3ccccc32)c(C)c1CCC(=O)O [Orantinib (TSU-68, SU6668)] | 103

Row | SMILES | cell viability [%]
21 | CC(=O)Oc1cccc2ccccc12 [1-Naphthyl acetate] | 97.5
22 | CN1CCN(CCOc2cc(OC3CCOCC3)c3c(Nc4c(Cl)ccc5c4OCO5)ncnc3c2)CC1 [Saracatinib (AZD0530)] | 107
23 | CC[C@H]1OC(=O)[C@@](C)(F)C(=O)[C@H](C)[C@@H](O[C@@H]2O[C@H](C)C[C@H](N(C)C)[C@H]2O)[C@](C)(OC)C[C@@H](C)C(=O)[C@H](C)[C@H]2N(CCCCn3cc(-c4cccc(N)c4)nn3)C(=O)O[C@]12C [Solithromycin] | 101
24 | C[C@@H]1O[C@@H](O[C@H]2[C@H](Oc3cc(O)c(C(=O)CCc4ccc(O)cc4)c(O)c3)O[C@H](CO)[C@@H](O)[C@@H]2O)[C@H](O)[C@H](O)[C@H]1O [Naringin Dihydrochalcone (Naringin DC)] | 105
25 | O=C(Nc1c[nH]nc1-c1nc2ccc(CN3CCOCC3)cc2[nH]1)NC1CC1 | 2.59
26 | Nc1ccccc1NC(=O)c1ccc(CNc2nccc(-c3cccnc3)n2)cc1 [Mocetinostat (MGCD0103)] | 9.28
27 | COc1c2c(cc3oc(COC4OC(CO)C(O)C(O)C4O)cc(=O)c13)OC(C(C)(C)O)C2 (stereo not given) [Prim-o-glucosylcimifugin] | 94
28 | CN(CCOc1ccc(CC2SC(=O)NC2=O)cc1)c1ccccn1 (stereo not given) [Rosiglitazone (Avandia)] | 101
29 | CC(C)CC(=O)Nc1n[nH]c2c1CN(C(=O)C1CCN(C)CC1)C2(C)C | 6.67
30 | CC1(C)[C@@H](O[C@H]2O[C@H](C(=O)O)[C@@H](O)[C@H](O)[C@H]2O[C@@H]2O[C@H](C(=O)O)[C@@H](O)[C@H](O)[C@H]2O)CC[C@]2(C)[C@H]3C(=O)C=C4[C@@H]5C[C@@](C)(C(=O)O)CC[C@]5(C)CC[C@@]4(C)[C@]3(C)CC[C@@H]12 [Ammonium Glycyrrhizinate (AMGZ)] | 102
31 | CCC(=O)Nc1cccc(Oc2nc(Nc3ccc(N4CCN(C)CC4)cc3OC)ncc2Cl)c1 | 68.3
32 | C[C@]12CC[C@@H]3c4ccc(O)cc4CC[C@H]3[C@@H]1C[C@@H](O)[C@@H]2O [Estriol] | 99.5
33 | COC(=O)N[C@H](C(=O)N1CCC[C@H]1c1ncc(-c2ccc(-c3ccc(-c4cnc([C@@H]5CCCN5C(=O)[C@@H](NC(=O)OC)C(C)C)[nH]4)cc3)cc2)[nH]1)C(C)C [Daclatasvir Digydrochloride] | 73.5
34 | O=C(/C=C\n1cnc(-c2cc(C(F)(F)F)cc(C(F)(F)F)c2)n1)NNc1cnccn1 [Selinexor (KPT-330)] | 22.3
35 | C[C@@H]1O[C@@H](OC[C@H]2O[C@@H](Oc3c(-c4ccc(OCCO)c(OCCO)c4)oc4cc(OCCO)cc(O)c4c3=O)[C@H](O)[C@@H](O)[C@@H]2O)[C@H](O)[C@H](O)[C@H]1O [Troxerutin] | 92.2
36 | O=C1c2c(O)cc(O)cc2OC(c2ccc(O)c(O)c2)C1O (stereo not given) [Taxifolin (Dihydroquercetin)] | 96.5
37 | COc1cc2oc(-c3ccc(O)cc3)cc(=O)c2c(O)c1[C@@H]1O[C@H](CO)[C@@H](O)[C@H](O)[C@H]1O[C@@H]1O[C@H](CO)[C@@H](O)[C@H](O)[C@H]1O [Spinosin] | 101
38 | O=C(CCNC(=O)c1ccc(OC(F)(F)F)cc1)N[C@@H]1CCCc2ccccc21 | 105
39 | O=C1Nc2ccc(I)cc2C1=Cc1cc(Br)c(O)c(Br)c1 | 109
40 | NC(=O)/C(=C/n1cnc(-c2cc(C(F)(F)F)cc(C(F)(F)F)c2)n1)c1cncnc1 | 17.5
